Results filed as inconclusive are left out. Calls of active or inactive are those of the source. Unless noted, calls come from the whole dose curve; as a rule, active = well fitted curve in the direction sought with a large enough effect in the repeat runs; inconclusive = weak or mixed curves; inactive = no such curve, though single readings can be large; an effect the other way counts as inactive or inconclusive.
Columns and labels:
[1] = A CellTox Green Cytotoxicity Assay to monitor cytotoxicity in HepG2 cells - 0 hour (AID 1224882); note: nearly all actives have a fitted effect of over 35% in size
How it was run: (§1)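 Measurements at 0, 8, 16, 24, 32 and 40 h of treatment captured CellTox Green fluorescence in HepG2 cells that had been co-plated with reagent and preincubated 5 h at 37 C/5% CO2.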

[2] = A CellTox Green Cytotoxicity Assay to monitor cytotoxicity in HepG2 cells - 32 hour (AID 1224883); note: nearly all actives have a fitted effect of over 50% in size
How it was run: as §1

[3] = A CellTox Green Cytotoxicity Assay to monitor cytotoxicity in HEK293 cells - 8 hour (AID 1224884); note: nearly all actives have a fitted effect of over 35% in size
How it was run: (§2)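 Tox21 screen in HEK293: membrane-impermeant cyanine dye fluoresces on binding dead-cell DNA; compound pinned 5 h post-seeding, plates held at 37 C, signal read repeatedly through 40 h.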

[4] = qHTS RealTime-Glo MT Cell Viability Assay in HEK293 cells - 24 hour (AID 1224886); note: top concentration of the series differs between compounds; nearly all actives have a fitted effect of over 50% in size
How it was run: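 Luminescence generated by NanoLuc from substrate produced by living HEK293 cells served as the viability signal. Each value reflects the reading at its stated time point during continuous 40 h compound exposure at 37 C.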

[5] = qHTS RealTime-Glo MT Cell Viability Assay in HEK293 cells - 8 hour (AID 1224887); note: top concentration of the series differs between compounds; nearly all actives have a fitted effect of over 50% in size
How it was run: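 HEK293 + NanoLuc + prosubstrate, 600 cells/well; 5 h, 37 C/5% CO2; compound 23 nL in DMSO by pintool; 37 C; luminescence read at 0, 8, 16, 24, 32 and 40 h time points.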

[6] = A CellTox Green Cytotoxicity Assay to monitor cytotoxicity in HEK293 cells - 16 hour (AID 1224888); note: nearly all actives have a fitted effect of over 35% in size
How it was run: as §2

[7] = qHTS RealTime-Glo MT Cell Viability Assay in HepG2 cells - 0 hour (AID 1224889); note: nearly all actives have a fitted effect of over 50% in size
How it was run: (§3)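 Tox21 10K library screened in qHTS format on HepG2 cells carrying RealTime-Glo reagents. Compounds were added after a 5 h preincubation, and the luminescent signal from continuous culture was measured repeatedly during 40 h treatment.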

[8] = A CellTox Green Cytotoxicity Assay to monitor cytotoxicity in HepG2 cells - 8 hour (AID 1224890); note: nearly all actives have a fitted effect of over 45% in size
How it was run: as §1

[9] = qHTS assay to identify small molecule antagonists of the estrogen receptor alpha (ER-alpha) signaling pathway using the BG1 cell line in the presence of 0.1 nM 17-beta-estradiol - cell viability counter screen (AID 1259241); note: nearly all actives have a fitted effect of over 40% in size
How it was run: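 VM7Luc4E2, 4,000 cells/well, phenol red-free medium + 10% charcoal-stripped FBS; 24 hr plating; cpd + 0.1 nM E2 final, 22 hr 37C/5% CO2; CellTiter-Fluor 30 min, fluorescence.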

[10] = qHTS assay to identify small molecule antagonists of the androgen receptor (AR) signaling pathway using the MDA cell line in the presence of 0.5 nM R1881 - cell viability counter screen (AID 1259242); note: nearly all actives have a fitted effect of over 45% in size
How it was run: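 Concentration-response screen of compounds for toxicity in MDA-kb2 reporter cells: 16 hr at 37C with 0.5 nM R1881, endpoint live-cell protease fluorescence measured in the reporter wells.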

[11] = target: Estrogen receptor (Homo sapiens) (UniProt P03372); assay: qHTS assay to identify small molecule antagonists of the estrogen receptor alpha (ER-alpha) signaling pathway using the BG1 cell line in the presence of 0.1 nM 17-beta-estradiol (AID 1259244); note: nearly all actives have a fitted effect of over 50% in size
Sequence of Estrogen receptor (Homo sapiens) (P03372 whole entry, looked up): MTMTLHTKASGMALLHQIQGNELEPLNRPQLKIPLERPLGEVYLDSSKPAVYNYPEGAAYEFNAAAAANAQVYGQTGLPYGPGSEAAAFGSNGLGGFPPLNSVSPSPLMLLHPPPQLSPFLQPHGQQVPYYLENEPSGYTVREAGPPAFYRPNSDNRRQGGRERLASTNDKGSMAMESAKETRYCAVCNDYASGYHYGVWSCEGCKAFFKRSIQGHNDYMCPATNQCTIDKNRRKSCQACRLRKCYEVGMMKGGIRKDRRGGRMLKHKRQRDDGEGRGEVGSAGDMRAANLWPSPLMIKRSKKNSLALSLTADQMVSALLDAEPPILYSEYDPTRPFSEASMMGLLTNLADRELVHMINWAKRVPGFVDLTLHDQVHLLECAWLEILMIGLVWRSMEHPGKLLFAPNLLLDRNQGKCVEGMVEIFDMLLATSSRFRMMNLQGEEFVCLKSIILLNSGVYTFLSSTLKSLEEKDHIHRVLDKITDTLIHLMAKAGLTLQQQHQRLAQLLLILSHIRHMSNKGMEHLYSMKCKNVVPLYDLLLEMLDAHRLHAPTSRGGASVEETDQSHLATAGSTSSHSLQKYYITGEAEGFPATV
How it was run: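 Compounds were tested against 0.1 nM (final) 17beta-estradiol in VM7Luc4E2 cells, which express full-length ER-alpha and an ERE-luciferase reporter; luminescence was recorded following 22 h exposure.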

[12] = qHTS assay to identify small molecule phospholipidosis (PLD) inducers (AID 1259344; active = well fitted curve in the direction sought with a large enough effect; an effect the other way counts as inactive or inconclusive)
How it was run: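 Read-out is LipidTOX Red fluorescence (ex 595/em 615) imaged in HepG2 cells after 24 h compound exposure at 37 C, with Hoechst nuclear counterstain (ex 352/em 461) allowing per-cell normalisation.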

[13] = qHTS assay to identify small molecule HDAC inhibitors (AID 1259364);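 note: wild-type HCT-116 cells with endogenous class I/II HDAC activity; top concentration of the series differs between compounds; nearly all actives have a fitted effect of over 45% in size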
How it was run: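 Screening used wild-type human colon HCT-116 cells incubated overnight, dosed with compounds for 2 hours, and assayed with a homogeneous luminogenic HDAC I/II reagent for 30 minutes at room temperature.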

[14] = qHTS assay to identify small molecule HDAC inhibitors - cell viability counter screen (AID 1259365)
How it was run: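 Luminescence from CellTiter-Glo, developed 30min at room temperature, reports viability of wild-type HCT-116 cells treated 2hr with compounds at 37 C and 5% CO2 after overnight plating.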

[15] = qHTS assay to identify small molecule agonists of the sonic hedgehog signaling (Shh) pathway - cell viability counter screen (AID 1259366); note: nearly all actives have a fitted effect of over 50% in size
How it was run: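 Cytotoxicity counter screen run in the same wells as the Shh reporter assay. NIH/3T3 cells carrying a Gli1 response element–driven luciferase were treated with DMSO-dissolved compounds for 24hr, and live-cell protease activity was measured with CellTiter-Fluor.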

[16] = qHTS assay to identify small molecule agonists of the sonic hedgehog signaling (Shh) pathway (AID 1259368; calls by dose curve;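 note: NIH/3T3-derived 3T3Gli1-Luc cells carrying a stable Gli1-driven firefly luciferase reporter; series mostly up to about 92 µM; nearly all actives have a fitted effect of over 15% in size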)
How it was run: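 Hedgehog pathway agonism scored by increased firefly luciferase luminescence in 3T3Gli1-Luc cells treated 24 hr at 37 C; detection used a 30 min room-temperature reagent incubation.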

[17] = qHTS assay to identify small molecule antagonists of the sonic hedgehog signaling (Shh) pathway (AID 1259369; calls by dose curve; note: nearly all actives have a fitted effect of over 45% in size)
How it was run: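 NIH/3T3 stable Gli1-Luc clone, 2,000 cells/well, 4hr settle; cpd + conditioned medium 24hr; Luc reagent 30min RT; luminescence.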

[18] = qHTS RealTime-Glo MT Cell Viability Assay in HepG2 cells - 16 hour (AID 1224885); note: nearly all actives have a fitted effect of over 50% in size
How it was run: as §3

[19] = target: Androgen receptor (Homo sapiens) (UniProt P10275); assay: qHTS assay to identify small molecule antagonists of the androgen receptor (AR) signaling pathway using the MDA cell line in the presence of 0.5 nM R1881 (AID 1259243); note: nearly all actives have a fitted effect of over 50% in size
Sequence of Androgen receptor (Homo sapiens) (P10275 whole entry, looked up): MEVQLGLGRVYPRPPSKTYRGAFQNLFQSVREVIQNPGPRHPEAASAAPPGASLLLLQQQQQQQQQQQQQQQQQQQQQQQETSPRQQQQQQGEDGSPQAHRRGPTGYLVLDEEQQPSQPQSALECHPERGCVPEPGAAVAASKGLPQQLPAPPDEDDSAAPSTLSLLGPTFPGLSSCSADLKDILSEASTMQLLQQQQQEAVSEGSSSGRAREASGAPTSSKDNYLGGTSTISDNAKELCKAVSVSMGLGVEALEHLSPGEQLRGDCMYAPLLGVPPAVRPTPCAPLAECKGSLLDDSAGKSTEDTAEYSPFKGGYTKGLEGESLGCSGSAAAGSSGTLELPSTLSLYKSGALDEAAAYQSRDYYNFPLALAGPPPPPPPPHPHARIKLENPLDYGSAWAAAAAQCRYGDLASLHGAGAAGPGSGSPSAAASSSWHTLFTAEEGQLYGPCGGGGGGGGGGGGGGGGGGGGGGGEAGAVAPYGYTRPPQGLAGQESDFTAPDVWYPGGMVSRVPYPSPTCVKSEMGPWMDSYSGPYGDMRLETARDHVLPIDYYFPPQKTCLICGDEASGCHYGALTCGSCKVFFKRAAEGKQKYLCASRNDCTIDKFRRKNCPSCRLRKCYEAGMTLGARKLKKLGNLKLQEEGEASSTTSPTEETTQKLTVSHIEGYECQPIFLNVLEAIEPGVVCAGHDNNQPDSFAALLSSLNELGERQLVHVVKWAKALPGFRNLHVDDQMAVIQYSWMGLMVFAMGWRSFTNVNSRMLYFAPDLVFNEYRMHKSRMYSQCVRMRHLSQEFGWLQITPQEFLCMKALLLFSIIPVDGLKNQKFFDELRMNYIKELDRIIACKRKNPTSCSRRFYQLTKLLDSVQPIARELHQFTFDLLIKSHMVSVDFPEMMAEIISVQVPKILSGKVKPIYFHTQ
How it was run: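 With R1881 held at 0.5 nM (final), compound effects on MMTV-luciferase expression in MDA-kb2 cells were scored by luminescence after a 16 hr, 37C incubation.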

[20] = qHTS assay to identify small molecule antagonists of the sonic hedgehog signaling (Shh) pathway - cell viability counter screen (AID 1259367); note: nearly all actives have a fitted effect of over 55% in size
How it was run: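 Fluorescence read-out (CellTiter-Fluor, 1 hr at 37C) taken after 23 hr compound treatment of 3T3 Gli1-Luc cells stimulated with conditioned medium. Cells were seeded at 2,000 per well and pre-incubated 4 hr.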

Measured: Potency

C[N+]1(C)CCCC(OC(=O)C(O)(c2ccccc2)c2ccccc2)C1 (centres undefined)
inactive: [1] | [2] | [3] | [4] | [5] | [6] | [7] | [8] | [9] | [10] | [11] | [12] | [13] | [14] | [15] | [16] | [17]

CC(C)(C)c1ccc(-c2ccc(C(C)(C)C)cc2)cc1
inactive: [1] | [2] | [18] | [4] | [5] | [6] | [7] | [8] | [9] | [10] | [19] | [11] | [13] | [14] | [15] | [16] | [17]

C1CCC2=NCCCN2CC1
inactive: [1] | [2] | [18] | [4] | [5] | [6] | [7] | [8] | [9] | [10] | [13] | [14] | [15] | [20]

C[C@H]1[C@H](NC(=O)/C(=N/OC(C)(C)C(=O)O)c2csc(N)n2)C(=O)N1S(=O)(=O)O (stereo in doubt)
inactive: [1] | [2] | [3] | [4] | [5] | [6] | [7] | [8] | [9] | [10] | [12] | [13] | [14] | [15] | [20] | [16] | [17]

CCCCCCCCCCCCCCC(=O)O
inactive: [1] | [2] | [18] | [4] | [5] | [6] | [7] | [8] | [9] | [10] | [11] | [13] | [14] | [15] | [20] | [16] | [17]

O=S(=O)(O)c1cccc2c(S(=O)(=O)O)cccc12
inactive: [1] | [2] | [3] | [18] | [5] | [7] | [8] | [9] | [10] | [13] | [15] | [20] | [16] | [17]

O=C1NC(=O)C2CC=CCC12 (centres undefined)
inactive: [1] | [2] | [3] | [4] | [5] | [6] | [7] | [8] | [9] | [10] | [13] | [14] | [15] | [20] | [17]

CN(C)C(=O)Oc1cccc([N+](C)(C)C)c1
inactive: [1] | [2] | [18] | [4] | [5] | [6] | [7] | [8] | [9] | [10] | [11] | [12] | [13] | [14] | [15] | [20] | [16] | [17]
